Test system: Schistosoma mansoni schistosomula (Liberian)
Test: drug effect (1 - score/DMSO control score) (fraction); higher = more antischistosomal effect, active = 0.5 or more; extreme values may be limits of the assay
Details: 48 h; 10 µM
How it was run: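 Schistosomula of the Liberian strain of Schistosoma mansoni were mechanically transformed from cercariae, pre-incubated for at least 12 h, and placed at 50 per well in flat-bottom 96-well plates with Medium 199 containing 5% FCS. Compounds were tested in duplicate at 10 µM at 37 °C and 5% CO2, alongside wells holding 0.1% DMSO. Parasites were scored visually at 10× after 24, 48 and 72 h on a quarter-point scale running from 3 (normal) to 0 (dead). Drug effect came from the mean test-well score relative to the mean DMSO-well score, with negative values set to zero and plates accepted only when the DMSO wells averaged at least 2.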

| Structure (SMILES) | drug effect |
| --- | --- |
| c1ccc(C[C@@H]2CN(c3nccc(Oc4ccc(-n5ccnc5)cc4)n3)CCN2)cc1 | 0.111 (inactive) |
| Cc1nc(-c2cccc(NCc3ccccc3)c2)[nH]c1C | 0.111 (inactive) |
| c1cc(C2=NCCN2)cc(-c2cc(-c3ccc(C4=NCCN4)cc3)no2)c1 | 0.111 (inactive) |
| NCCC(O)C(=O)N[C@@H]1C[C@H](N)[C@@H](OC2O[C@H](CN)[C@@H](O)[C@H](O)[C@H]2O)[C@H](O)C1OC1O[C@H](CO)[C@@H](O)[C@H](N)[C@H]1O (stereo partly drawn) | 0.0625 (inactive) |
| Nc1ccc(C(=O)Nc2ccc(-c3nc4ccccc4o3)cc2)cc1 | 0.05 (inactive) |
| Cc1ccc2nc(Cl)c(CNCc3cccs3)cc2c1 | 0.2 (inactive) |
| Cc1nn(C)cc1C(C)Nc1nncc(-c2ccc(C(F)(F)F)cc2)n1 (stereo not drawn) | 0.1 (inactive) |
| Clc1cccc(C(c2ccc(CN3CCNCC3)cc2)n2ccnc2)c1 (stereo not drawn) | 0.667 (active) |
| Nc1ccc2ncnc(Nc3ccc(OCc4cccc(F)c4)c(Cl)c3)c2c1 | 0.622 (active) |
| COc1ccc(C2=NN(C3CCCCCC3)C(=O)[C@@H]3CC=CC[C@H]23)cc1OCCCCOc1ccc(-c2nn[nH]n2)cc1 | 0.568 (active) |
| Clc1ccc(CN2CCN(C3=NCCN3)CC2)cc1Cl | 0.0556 (inactive) |
| Cc1nc(-c2ccccn2)nc(NCCc2ccc(S(C)(=O)=O)cc2)c1Cl | 0.167 (inactive) |
| COc1ccc(-c2nn(C(C)C)c3ncnc(N)c23)cc1OC | 0.0556 (inactive) |
| O=C(Nc1c(O)cccc1-c1nc2c(C(=O)O)cccc2o1)c1cc(-c2ccccc2)on1 | 0.027 (inactive) |
| CC[P](CC)(CC)=[Au][S][C@H]1O[C@@H](COC(C)=O)[C@H](OC(C)=O)[C@@H](OC(C)=O)[C@@H]1OC(C)=O | 1 (active) |
| COc1ccc(S(=O)(=O)Nc2ccc(CN3CCN(C(=O)c4cccc(C#N)c4)CC3)cc2)cc1 | 0.111 (inactive) |
| COCC(C)NC(=O)CSc1ncnc2sc(-c3ccccc3)cc12 (stereo not drawn) | 0.135 (inactive) |
| Cc1cc(C)c2cc(C(=O)NC3CCCCCCC3)[nH]c2c1 | 0.333 (inactive) |
| COc1ccc(Cn2cnc3c(-c4ccco4)nc(Cl)nc32)cc1 | 0.0556 (inactive) |
| COc1ccc(-c2onc(C(F)(F)F)c2-c2ccc(Cl)cc2)c(O)c1 | 0.167 (inactive) |

| Structure (SMILES) | drug effect |
| --- | --- |
| COc1ccc(C(=N)N)cc1-c1cn(-c2ccc(C(=N)N)cc2)nn1 | 0.0811 (inactive) |
| CN1CCN(S(=O)(=O)c2ccc(-c3ccc4c(Nc5ncc(Cl)cn5)ccnc4c3)cc2)CC1 | 0.611 (active) |
| Clc1ccc(-n2cc(COc3ccnc4ccccc34)nn2)cc1 | 0.389 (inactive) |
| COc1ccc(Cl)cc1NC(=O)CN(C)C(=O)c1cnn(-c2ccccc2)n1 | 0.351 (inactive) |
| c1ccc(Oc2ccc(-c3cc(N4CCOCC4)[nH]n3)cc2)cc1 | 0.297 (inactive) |
| Nc1ncc(Br)cc1-c1nc2cc(Cl)cnc2[nH]1 | 0.111 (inactive) |
| N#Cc1ccc(-c2ccc(OCC(N)=O)cc2)cc1 | 0.2 (inactive) |
| O=C(C(Cc1c[nH]c2ccccc12)NS(=O)(=O)c1ccc(Cl)cc1)N1CCCCC1 (stereo not drawn) | 0.0811 (inactive) |
| CCC(Sc1nc2ccccc2o1)C(=O)Nc1nnc(C)s1 (stereo not drawn) | 0.111 (inactive) |
| CCc1c(C)nc(-n2nc(C)cc2NC(=O)c2ccccc2SC)[nH]c1=O | 0.95 (active) |
| c1ccc(-c2nc(NC3CCCCC3)cc(C3CC3)n2)nc1 | 0.0811 (inactive) |
| c1ccc(Oc2ccc(-c3cc(C4CCOCC4)[nH]n3)cc2)cc1 | 0.35 (inactive) |
| Cc1cccc(Cn2ccc(NC(=O)c3ccc4c(c3)OCO4)n2)c1 | 0.125 (inactive) |
| COc1cc(C2=NCCN2)ccc1-c1cn(-c2cccc(C3=NCCN3)c2)nn1 | 0.297 (inactive) |
| O=C(c1ccc(F)cc1)N(CCNc1ccccc1)c1ccccc1 | 0.167 (inactive) |
| Cc1cc(OCC(=O)NCc2ccccc2)c2cc(Br)ccc2n1 | 0.0556 (inactive) |
| COc1cccc2c(C)nc(N=C(N)N)nc12 | 0.2 (inactive) |
| CC(C)n1ncc2c(C(=O)NCC(c3cccs3)N3CCOCC3)cc(-c3ccccc3)nc21 (stereo not drawn) | 0.5 (active) |
| CCN(CC)CCCCCCNc1cc(OC)cc2c(C)ccnc12 | 0.135 (inactive) |

Same assay, conditions: 72 h; 10 µM

| Structure (SMILES) | drug effect |
| --- | --- |
| c1ccc(C[C@@H]2CN(c3nccc(Oc4ccc(-n5ccnc5)cc4)n3)CCN2)cc1 | 0.188 (inactive) |
| Cc1nc(-c2cccc(NCc3ccccc3)c2)[nH]c1C | 0.25 (inactive) |
| c1cc(C2=NCCN2)cc(-c2cc(-c3ccc(C4=NCCN4)cc3)no2)c1 | 0.125 (inactive) |
| NCCC(O)C(=O)N[C@@H]1C[C@H](N)[C@@H](OC2O[C@H](CN)[C@@H](O)[C@H](O)[C@H]2O)[C@H](O)C1OC1O[C@H](CO)[C@@H](O)[C@H](N)[C@H]1O (stereo partly drawn) | < 0 (inactive) |
| Nc1ccc(C(=O)Nc2ccc(-c3nc4ccccc4o3)cc2)cc1 | 0.211 (inactive) |
| Cc1ccc2nc(Cl)c(CNCc3cccs3)cc2c1 | 0.0727 (inactive) |
| Cc1nn(C)cc1C(C)Nc1nncc(-c2ccc(C(F)(F)F)cc2)n1 (stereo not drawn) | 0.105 (inactive) |
| Clc1cccc(C(c2ccc(CN3CCNCC3)cc2)n2ccnc2)c1 (stereo not drawn) | 0.875 (active) |
| Nc1ccc2ncnc(Nc3ccc(OCc4cccc(F)c4)c(Cl)c3)c2c1 | 0.879 (active) |
| COc1ccc(C2=NN(C3CCCCCC3)C(=O)[C@@H]3CC=CC[C@H]23)cc1OCCCCOc1ccc(-c2nn[nH]n2)cc1 | 0.667 (active) |
| Clc1ccc(CN2CCN(C3=NCCN3)CC2)cc1Cl | 0.125 (inactive) |
| Cc1nc(-c2ccccn2)nc(NCCc2ccc(S(C)(=O)=O)cc2)c1Cl | 0.5 (active) |
| COc1ccc(-c2nn(C(C)C)c3ncnc(N)c23)cc1OC | 0.0556 (inactive) |
| O=C(Nc1c(O)cccc1-c1nc2c(C(=O)O)cccc2o1)c1cc(-c2ccccc2)on1 | 0.0303 (inactive) |
| CC[P](CC)(CC)=[Au][S][C@H]1O[C@@H](COC(C)=O)[C@H](OC(C)=O)[C@@H](OC(C)=O)[C@@H]1OC(C)=O | 1 (active) |
| COc1ccc(S(=O)(=O)Nc2ccc(CN3CCN(C(=O)c4cccc(C#N)c4)CC3)cc2)cc1 | 0.188 (inactive) |
| COCC(C)NC(=O)CSc1ncnc2sc(-c3ccccc3)cc12 (stereo not drawn) | 0.111 (inactive) |
| Cc1cc(C)c2cc(C(=O)NC3CCCCCCC3)[nH]c2c1 | 0.438 (inactive) |
| COc1ccc(Cn2cnc3c(-c4ccco4)nc(Cl)nc32)cc1 | 0.125 (inactive) |
| COc1ccc(-c2onc(C(F)(F)F)c2-c2ccc(Cl)cc2)c(O)c1 | 0.188 (inactive) |

| Structure (SMILES) | drug effect |
| --- | --- |
| COc1ccc(C(=N)N)cc1-c1cn(-c2ccc(C(=N)N)cc2)nn1 | 0.0909 (inactive) |
| CN1CCN(S(=O)(=O)c2ccc(-c3ccc4c(Nc5ncc(Cl)cn5)ccnc4c3)cc2)CC1 | 0.625 (active) |
| Clc1ccc(-n2cc(COc3ccnc4ccccc34)nn2)cc1 | 0.312 (inactive) |
| COc1ccc(Cl)cc1NC(=O)CN(C)C(=O)c1cnn(-c2ccccc2)n1 | 0.389 (inactive) |
| c1ccc(Oc2ccc(-c3cc(N4CCOCC4)[nH]n3)cc2)cc1 | 0.152 (inactive) |
| Nc1ncc(Br)cc1-c1nc2cc(Cl)cnc2[nH]1 | 0.188 (inactive) |
| N#Cc1ccc(-c2ccc(OCC(N)=O)cc2)cc1 | 0.127 (inactive) |
| O=C(C(Cc1c[nH]c2ccccc12)NS(=O)(=O)c1ccc(Cl)cc1)N1CCCCC1 (stereo not drawn) | 0.111 (inactive) |
| CCC(Sc1nc2ccccc2o1)C(=O)Nc1nnc(C)s1 (stereo not drawn) | 0.312 (inactive) |
| CCc1c(C)nc(-n2nc(C)cc2NC(=O)c2ccccc2SC)[nH]c1=O | 1 (active) |
| c1ccc(-c2nc(NC3CCCCC3)cc(C3CC3)n2)nc1 | 0.152 (inactive) |
| c1ccc(Oc2ccc(-c3cc(C4CCOCC4)[nH]n3)cc2)cc1 | 0.127 (inactive) |
| Cc1cccc(Cn2ccc(NC(=O)c3ccc4c(c3)OCO4)n2)c1 | < 0 (inactive) |
| COc1cc(C2=NCCN2)ccc1-c1cn(-c2cccc(C3=NCCN3)c2)nn1 | 0.394 (inactive) |
| O=C(c1ccc(F)cc1)N(CCNc1ccccc1)c1ccccc1 | 0.25 (inactive) |
| Cc1cc(OCC(=O)NCc2ccccc2)c2cc(Br)ccc2n1 | 0.0625 (inactive) |
| COc1cccc2c(C)nc(N=C(N)N)nc12 | 0.127 (inactive) |
| CC(C)n1ncc2c(C(=O)NCC(c3cccs3)N3CCOCC3)cc(-c3ccccc3)nc21 (stereo not drawn) | 0.4 (inactive) |
| CCN(CC)CCCCCCNc1cc(OC)cc2c(C)ccnc12 | 0.167 (inactive) |
